# Laboratory results: a collection of fitness landscapes (doi:10.1016/j.celrep.2020.107928)
# Whole data set: some 81,000 sequences, median “one-hybrid fitness for binding parS DNA” near -0.17, cut for the highest 2% near 0.51. Many of the other results were omitted from the sample, so the highest values are more common in it than they were.
# B1: Caulobacter ParB omega fusion; a variant is named by its letters at X, in order, B8GW30 (parent)
# chain: MESVVVGEPGMSEGRRGLGRGLSALLGEVDAAPAQAPGEQLGGSREAPIEILQRNPDQPRRTFREEDLEDLSNSIREKGVLQPILVRPSPDTAGEYQIVAGERAWRAAQRAGLKTVPIMVRELDDLAVLEIGIIENVQRADLNVLEEALSYKVLMEKFERTQENIAQTIGKSXSHVANXMRLLXLPDEVQSYLVSGELTAXHARAIAAAADPVALAKQIIEGGLSVRETEALARKAPNLSAGKSKGGRPPRVKDTDTQALESDLSSVLGLDVSIDHRGSTGTLTITYATLEQLDDLCNRLTRGI
# Variants of: B1
# Assay: one-hybrid fitness for binding parS DNA (scaled: cognate 1, non-cognate 0); higher = stronger binding
# Conditions: with parS DNA site
# Procedure, shortened: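 On M9-minus-histidine containing 0.1 mM IPTG and 5 mM 3-AT, E. coli USO cells with a HIS3 reporter, site 19 bp from the promoter, grew 48 hours at 37°C to select Caulobacter ParB libraries randomised at four specificity codons. Plasmids from before and after were Illumina-sequenced, with three replicate libraries pooled and variants under 10 reads left out. Fitness is the log change in variant-to-wild-type read ratio, rescaled against cognate and non-cognate.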
row,Variant,one-hybrid fitness for binding parS DNA
1,HCDK,≤ 0.2
2,RLQT,0.946
3,RLYM,0.364
4,RLLD,0.231
5,RLYT,0.943
6,RLCP,≤ 0.2
7,RLCD,≤ 0.2
8,RLQK,≤ 0.2
9,RLQF,0.229
10,RLLT,0.961
11,RLLP,≤ 0.2
12,RLYQ,≤ 0.2
13,RLCT,0.923
14,YINM,≤ 0.2
15,QHNA,≤ 0.2
16,HQSH,≤ 0.2
17,KQRG,≤ 0.2
18,FYRR,≤ 0.2
19,EMVC,≤ 0.2
20,TCPF,≤ 0.2
21,RLHY,0.473
22,RLHR,≤ 0.2
23,RLHT,0.937

row,Variant,one-hybrid fitness for binding parS DNA
1,REQG,≤ 0.2
2,RHNF,≤ 0.2
3,RHYP,≤ 0.2
4,RHQG,0.973
5,RHPG,0.451
6,RHNG,0.953
7,RHIG,0.705
8,RHIF,≤ 0.2
9,RHQR,≤ 0.2
10,RHYD,≤ 0.2
11,RHNR,≤ 0.2
12,RHYG,0.95
13,HCSV,≤ 0.2
14,DCCS,≤ 0.2
15,HYWT,≤ 0.2
16,QSAL,≤ 0.2
17,FRKP,≤ 0.2
18,GIVG,≤ 0.2
19,PFTT,≤ 0.2
20,ALPV,≤ 0.2
21,QCAF,≤ 0.2
22,RHCG,0.95
23,RHHK,≤ 0.2

row,Variant,one-hybrid fitness for binding parS DNA
1,RHCM,≤ 0.2
2,RHHQ,≤ 0.2
3,RHLG,0.967
4,RHCK,≤ 0.2
5,RHLQ,≤ 0.2
6,RHDN,0.33
7,RHHG,0.967
8,RHDG,0.917
9,RHDD,≤ 0.2
10,RHLF,0.23
11,KRLV,≤ 0.2
12,YFQT,≤ 0.2
13,TWNC,≤ 0.2
14,KIDC,≤ 0.2
15,YREL,≤ 0.2
16,QRPG,≤ 0.2
17,ANRV,≤ 0.2
18,RHSG,0.958
19,RHGP,≤ 0.2
20,RHRG,0.903
21,RHGG,0.939
22,RHRP,≤ 0.2
23,RHGH,≤ 0.2
